According to PubChem BioAssay (NCI):
The panel holds about 83,000 compounds, 20% with a hit somewhere; the sample as a whole holds those more often.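 In brief: 96-well plates, 48 h treatment, single concentration, percent growth endpoint.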 Values without a mark were called inactive. Activity calls are given as the source filed them. The calls were made as follows: active = growth percent below 10; inactive = the rest.

Tested on: HL-60(TB) leukemia
Experiment: NCI-60 one-dose screen, 48 h (100 = growth as untreated, 0 = no growth, -100 = all killed)
Details: 10 µM unless noted

Structure (SMILES)	growth
COC(=O)Nc1nc2ccc(C(=O)c3ccc(N(C)C4COC4)cc3)cc2[nH]1	-28.8% (active)
COc1cc2c(cc1OC)C(Sc1ccc(Cl)cc1)c1c(nc(N)c(C#N)c1N)O2 (centres undefined)	-25.1% (active)
C=C1C(=O)O[C@H]2[C@H]1CC/C(COC(=O)CSCSCC(=O)OC/C1=C/CC[C@@]3(C)O[C@H]3[C@H]3OC(=O)C(=C)[C@@H]3CC1)=C\CC[C@@]1(C)O[C@@H]21	-53.9% (active)
O=C1/C(=C/c2ccc([N+](=O)[O-])s2)Oc2ccc(Cl)cc21	-20.6% (active)
NS(=O)(=O)c1ccc(N=Nc2c(O)n(Cc3ccccc3)c3ccc(Cl)cc23)cc1	95%
Cc1cc(O)c(C(C)(C)C)cc1Sc1cc(C(C)(C)C)c(O)cc1C	-20.9% (active)
N#Cc1cncc(-c2ccc3ncnc(Nc4cccc(Cl)c4)c3c2)c1	97.2%
O=C(c1ccc(Cl)cc1)C1C(c2ccccc2)C1[N+](=O)[O-] (centres undefined)	99.3%
O=C1/C(=C/c2ccc(C(F)(F)F)cc2)COc2ccc(O)cc21	-36.1% (active)
C=CC(=O)Nc1cccc(-c2nc(SC)nc(NCCN3CCOCC3)c2C#N)c1	94.9%
Cc1ccc(C)c(S(=O)(=O)NC2c3ccccc3Oc3ccccc32)c1	86.9%
O=C1OC(c2ccccc2)(c2ccccc2)c2ccsc21	86.6%
COc1cc(/C=C/c2cc(/C=C/c3ccc(O)c(OC)c3)n(C(=O)Nc3ccc(F)cc3)n2)ccc1O	-21.4% (active)
O=C(Cc1ccc(F)c(Cl)c1)Nc1cc(C2(C(F)(F)F)CC2)nn1CC1CCCCC1	14.8%
Fc1cc(F)cc(C(c2c[nH]c3ccccc23)c2c[nH]c3ccccc23)c1	147%
C#COc1cccc(Nc2ncnc3cc(NC(=O)[C@H](C)Cl)ccc23)c1	99.4% [6.25 µM]
CC1(C)Oc2cc3oc(=O)ccc3cc2C[C@@H]1OCCOS(=O)(=O)c1ccc(C#N)cc1	100%
CC(=O)N1N=C(c2cccc(Nc3ccncc3)c2)CC1c1ccc2c(c1)OCO2 (centres undefined)	90.3%
O=C1c2cccc3c(-c4ccc5c(c4)ncn5C4CCCCC4)ccc(c23)C(=O)N1c1nc2ccccc2s1	76%
O=C(CCCN1CCC(O)(c2ccc(Br)cc2)CC1)c1ccc(F)cc1	72.5%

Structure (SMILES)	growth
CSc1nc(N)c2[nH]c(-c3cc4ccccc4[nH]c3=O)nc2n1	88.8%
CCN1CCN(CC(=O)Nc2nc3ccc(NCc4ccc(Cl)cc4)cc3s2)CC1	29%
N#C/C(=C\c1cccc2cnccc12)N1N=NC2C=CC=CC21 (centres undefined)	8.65% (active)
COc1cc(/C=C/C(=O)c2cccc(-n3cc(-c4ccccc4)[nH]c3=O)c2)cc(OC)c1OC	-5.55% (active)
O=C1/C(=C\c2ccc([N+](=O)[O-])cc2)CS(=O)(=O)C/C1=C/c1ccc([N+](=O)[O-])cc1	-38.4% (active)
CCOC(=O)c1csc(NC(=O)COc2cccc(/C=C3\CSc4ccccc4C3=O)c2)n1	-77.5% (active)
Nc1c(C(=O)Nc2cccc3ccccc23)sc2nc3c(cc12)CCCCCC3	-31% (active)
S=C(S)Oc1cccc2cccnc12	80.7%
CN1C(=O)[C@H]2c3c1cccc3[C@@]13NC(=O)O[C@H]1[C@H](CCC3(C)C)C2(C)C	97.9%
COc1ccc(/C=C2\COc3ccc(O)cc3C2=O)cc1OC	3.81% (active)
Clc1ccc2c(NCCCNc3nc(-n4ccnc4)nc4ccccc34)ccnc2c1	69.4%
O=c1cc(NC2CCN(CCCc3ccccc3)CC2)c2cc(Cl)ccc2o1	-7.02% (active)
CN(C)c1ccc(N=Nc2ccc3ccccc3c2)cc1	61.6%
CN1C(=O)N(C)C2C1NN=c1s/c(=C\c3ccc(F)cc3)c(=O)n12 (centres undefined)	-22.4% (active)
O=C(NCCNC(c1ccccc1)C(NCCNC(=O)c1ccccc1)c1ccccc1)c1ccccc1 (centres undefined)	68.3%
Brc1cnc2ccccc2c1	89.1%
COc1ccccc1NS(=O)(=O)c1cccc(C(=O)Nc2ccc(Br)cc2)c1	29.4%
O=C(O)CN1C(=O)C=CC1=O	96.9%
CN(C)/N=C/c1ccccc1O	97.1%
